Measured values from PubChem BioAssay (NCATS).
Records with an inconclusive call do not appear. The source made the active and inactive calls. The call rests on the fitted dose curve; in most records, active means well fitted curve in the direction sought with a large enough effect; inconclusive means small, poorly fitted or top-dose-only effect, or another doubt; inactive means no such curve, though single readings can be large; an effect the other way counts as inactive or inconclusive.

molecular target: Rap guanine nucleotide exchange factor 4 (Homo sapiens) (UniProt Q8WZA2); experiment: Confirmatory qHTS for antagonist of cAMP-regulated guanine nucleotide exchange factor 4 (EPAC2) (AID 1645885); settings: EPAC2 Rap1B-BODIPY-GDP exchange fluorescence, biochemical; series mostly up to 12.7 µM; activity change, negative = inhibition: at the top concentration; further: nearly all actives have a fitted effect of over 25% in size; on activity change, negative = inhibition: on the % scale 0 is the no-effect control and ±100 the full control effect
Sequence (Q8WZA2 whole entry, looked up): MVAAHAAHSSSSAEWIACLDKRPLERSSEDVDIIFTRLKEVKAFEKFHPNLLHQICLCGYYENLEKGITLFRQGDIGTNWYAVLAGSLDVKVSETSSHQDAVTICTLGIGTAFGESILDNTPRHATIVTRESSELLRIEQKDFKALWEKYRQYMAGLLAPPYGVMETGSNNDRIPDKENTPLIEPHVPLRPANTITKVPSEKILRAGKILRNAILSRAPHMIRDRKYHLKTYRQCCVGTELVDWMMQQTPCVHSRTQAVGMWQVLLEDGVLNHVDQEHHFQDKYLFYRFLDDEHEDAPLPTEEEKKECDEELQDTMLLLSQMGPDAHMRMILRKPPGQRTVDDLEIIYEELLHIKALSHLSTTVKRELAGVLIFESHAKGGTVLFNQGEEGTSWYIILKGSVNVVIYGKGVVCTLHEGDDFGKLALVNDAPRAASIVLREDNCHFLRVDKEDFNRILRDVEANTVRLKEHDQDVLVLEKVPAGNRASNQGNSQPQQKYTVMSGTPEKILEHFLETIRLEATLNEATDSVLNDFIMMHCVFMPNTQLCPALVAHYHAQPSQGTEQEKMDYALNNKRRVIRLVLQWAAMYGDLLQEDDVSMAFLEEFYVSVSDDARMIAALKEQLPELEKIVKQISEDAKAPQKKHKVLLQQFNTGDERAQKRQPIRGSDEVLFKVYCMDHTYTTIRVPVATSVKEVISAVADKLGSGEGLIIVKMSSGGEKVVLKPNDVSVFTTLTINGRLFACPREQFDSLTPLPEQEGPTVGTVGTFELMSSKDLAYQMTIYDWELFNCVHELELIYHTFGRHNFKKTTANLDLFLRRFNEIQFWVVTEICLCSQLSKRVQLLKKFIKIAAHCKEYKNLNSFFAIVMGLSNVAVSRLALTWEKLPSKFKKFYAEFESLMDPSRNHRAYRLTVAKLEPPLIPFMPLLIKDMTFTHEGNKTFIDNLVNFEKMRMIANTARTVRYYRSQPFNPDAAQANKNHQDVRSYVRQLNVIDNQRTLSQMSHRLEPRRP

SMILES | activity change, negative = inhibition | outcome
Cc1ccc(C)c(N2CCN(C(=O)CCc3nc(-c4ccc(Cl)cc4)no3)CC2)c1 | -27.4% [at 114 µM] (inactive) | 
Cc1cccc(Cn2cc(SCC(=O)Nc3nccs3)c3ccccc32)c1 |  | inactive
CC(C)(C)c1nc(-c2ccccc2)nc2c1OCCC2 | 21.5% [at 114 µM] (inactive) | 
COc1cc(NC(=S)NCCC(c2ccccc2)c2ccccc2)cc(OC)c1 | -27.1% (inactive) | 
CCCn1c(N)c(C(=O)CSc2n[nH]c(-c3ccc(C)cc3)n2)c(=O)[nH]c1=O | 1.15% [at 114 µM] (inactive) | 

molecular target: Rap guanine nucleotide exchange factor 3 (Homo sapiens) (UniProt O95398); experiment: Counterscreen qHTS for antagonist of cAMP-regulated guanine nucleotide exchange factor 3 (EPAC1) (AID 1645888); settings: Rap1B-BODIPY-GDP nucleotide exchange, fluorescence; series mostly up to 154 µM; activity change, negative = inhibition: at the top concentration;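 further: fluorescence loss as bound BODIPY-GDP is released from Rap1B; % of control where 0% means no effect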
Procedure, shortened: (§1)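 Measured: fluorescence of BODIPY-GDP bound to Rap1B, which falls as exchange proceeds. Conditions include 50 uM competing GDP, 5 and 30 min reads, and a later cAMP challenge for antagonist detection.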

Chain of Rap guanine nucleotide exchange factor 3 (Homo sapiens) (O95398 whole entry, looked up): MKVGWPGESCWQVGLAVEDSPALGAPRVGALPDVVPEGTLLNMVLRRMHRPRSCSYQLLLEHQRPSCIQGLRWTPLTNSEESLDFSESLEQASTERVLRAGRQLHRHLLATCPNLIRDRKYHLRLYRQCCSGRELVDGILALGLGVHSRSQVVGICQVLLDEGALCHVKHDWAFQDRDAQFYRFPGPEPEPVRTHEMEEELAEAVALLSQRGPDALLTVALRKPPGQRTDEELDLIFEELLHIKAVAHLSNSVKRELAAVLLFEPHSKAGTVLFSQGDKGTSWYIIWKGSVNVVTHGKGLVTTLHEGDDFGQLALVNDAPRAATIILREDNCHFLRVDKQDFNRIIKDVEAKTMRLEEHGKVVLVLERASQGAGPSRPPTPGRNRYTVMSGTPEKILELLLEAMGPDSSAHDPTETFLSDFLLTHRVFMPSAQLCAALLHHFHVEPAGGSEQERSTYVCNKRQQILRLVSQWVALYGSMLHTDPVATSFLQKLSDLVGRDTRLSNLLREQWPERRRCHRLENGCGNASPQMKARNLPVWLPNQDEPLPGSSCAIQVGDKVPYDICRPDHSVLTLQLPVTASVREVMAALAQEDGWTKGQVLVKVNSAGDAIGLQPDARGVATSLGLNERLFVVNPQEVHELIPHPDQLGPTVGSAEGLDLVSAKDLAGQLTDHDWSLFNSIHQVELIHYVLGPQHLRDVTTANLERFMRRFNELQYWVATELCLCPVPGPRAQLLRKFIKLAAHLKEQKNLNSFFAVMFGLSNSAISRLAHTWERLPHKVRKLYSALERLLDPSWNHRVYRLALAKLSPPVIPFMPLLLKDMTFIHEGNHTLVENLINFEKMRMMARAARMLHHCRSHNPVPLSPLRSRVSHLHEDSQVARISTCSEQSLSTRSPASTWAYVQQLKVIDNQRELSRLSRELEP

SMILES | activity change, negative = inhibition
C/C(=N\N1C(=O)c2ccccc2NC1c1ccco1)c1ccccc1O (configuration not stated) | 11.4% (inactive)
CN(C)C(=S)Oc1ccccc1-c1ccccc1OC(=S)N(C)C | -0.125% (inactive)
COc1cccc2c(N/N=C/c3ccco3)cc(C)nc12 | 20.2% (inactive)
CCOc1ccc(CCNc2ncnc3onc(-c4ccc(Cl)cc4)c23)cc1OCC | -1.88% (inactive)
O=C(N/N=C/c1c(O)n(-c2ccccc2Cl)c(=O)c2ccccc12)c1cccnc1 | -0.733% (inactive)
COc1ccccc1C(=O)NC(CCSC)C(=O)NCc1ccccn1 (configuration not stated) | -16.2% [at 30.8 µM] (inactive)
COc1ccc(-c2nn(-c3ccccc3)cc2/C=N/n2cnnc2)cc1OC | 19.4% (inactive)
COC(=O)c1ccc(/C=C2\CCn3c2nc2cc(C(=O)O)ccc2c3=O)cc1 | 10% (inactive)
CC(=O)N(/N=C1/C(=O)Nc2ccccc21)c1ccccc1 | 9.34% (inactive)
Cc1ccc(NC(=O)C2CCCN2S(=O)(=O)c2cccc3nsnc23)c(Br)c1 (configuration not stated) | 18.7% (inactive)
Cc1cccc(Cn2cc(SCC(=O)Nc3nccs3)c3ccccc32)c1 | -8.29% (inactive)
COc1cc(NC(=S)NCCC(c2ccccc2)c2ccccc2)cc(OC)c1 | 11% [at 30.8 µM] (inactive)

molecular target: Rap guanine nucleotide exchange factor 3 (Homo sapiens) (UniProt O95398); experiment: Counterscreen qHTS for agonist of cAMP-regulated guanine nucleotide exchange factor 3 (EPAC1) (AID 1645889); settings: EPAC1 Rap1B-BODIPY-GDP exchange, fluorescence; series mostly up to 154 µM; activation: at the top concentration; further: nearly all actives have a fitted effect of over 40% in size; further: potency means the concentration at half of the fitted maximal effect; on activation: % of control where 0% means no effect
Procedure, shortened: as §1

SMILES | activation | Potency
CCCCC(=O)N(c1ccc(C(=O)O)cc1)c1nc(-c2ccc(Cl)cc2)c(CC)s1 | 19.6% [at 30.8 µM] (inactive) | 
COc1ccc(N2CCN(C(=O)CCc3ccccc3OC)CC2)cc1 | 13.9% (inactive) | 
COc1c(-c2ccccc2)oc2c(ccc3occc32)c1=O | 21.6% (inactive) | 
CC(C)(C)[C@H](N)C(=O)N[C@H]1CCC2C3CC=C4C[C@@H](O)CC[C@]4(C)C3CC[C@@]21C (some centres not stated) | 31.4% [at 30.8 µM] (inactive) | 
CC(C)CNC(=O)c1c(-c2ccccc2)c(-c2ccccc2)nn(C)c1=O | 31.3% (inactive) | 
CC(OC(=O)CCN1C(=O)C2CC=CCC2C1=O)C(=O)Nc1cccc(C#N)c1 (configuration not stated) | 3.18% [at 30.8 µM] (inactive) | 
CN(C)C(=S)Oc1ccccc1-c1ccccc1OC(=S)N(C)C | 12.9% (inactive) | 
Cc1ccccc1OCCC(=O)OCC(=O)N1CCN(S(=O)(=O)c2ccc(Cl)cc2)CC1 | 26.1% [at 30.8 µM] (inactive) | 
COc1cccc2c(N/N=C/c3ccco3)cc(C)nc12 | 21% (inactive) | 
O=c1oc2cc(O)ccc2cc1-c1nc2ccccc2o1 |  | 70.8 µM (active)
O=C1NC(=O)C2(N1)C(=O)c1cccc3cccc2c13 (configuration not stated) |  | 44.7 µM (active)
COC1=CC(=O)c2c(ccc3ncnc(N)c23)C1=O | -8.31% (inactive) | 
Nc1ccc(-c2c3ccc(=O)cc-3oc3cc(O)ccc23)c(C(=O)O)c1 |  | 31.6 µM (active)
O=C(N/N=C/c1c(O)n(-c2ccccc2Cl)c(=O)c2ccccc12)c1cccnc1 | 10.1% (inactive) | 
CCCCN(C(=O)CSCC(=O)Nc1ccc(C)cc1)c1c(N)n(CCCC)c(=O)[nH]c1=O | 6.23% [at 30.8 µM] (inactive) | 
CCN(CC)c1ccc2oc(=O)c(C)nc2c1 |  | 39.8 µM (active)
COc1cc2c(cc1OC)-c1cc(NC3CCCCC3)nc(=O)n1CC2 | 2.97% [at 30.8 µM] (inactive) | 
CN(CCc1ccccn1)C(=O)Nc1ccc(F)cc1 | 16.1% (inactive) | 
OC1C2CN3CCN(C2)CC1(Cc1ccccc1)C3 (configuration not stated) | 28.2% [at 30.8 µM] (inactive) | 
COc1ccccc1C(=O)NC(CCSC)C(=O)NCc1ccccn1 (configuration not stated) | -9.2% [at 30.8 µM] (inactive) | 
CN(Cc1ccccc1)S(=O)(=O)c1ccc(Cl)c(C(=O)NCc2ccncc2)c1 | 21% (inactive) | 
CC(/C=C1\SC(=S)N(C(C(=O)O)C(C)C)C1=O)=C\c1ccccc1 (configuration not stated) | 2.1% (inactive) | 
CC1CC1C(=O)OCC(=O)NNC(=O)COc1ccc(Br)cc1 (configuration not stated) | 28.1% [at 30.8 µM] (inactive) | 
CC(C)(C)c1nc(-c2ccccc2)nc2c1OCCC2 | -18.5% (inactive) | 
CCCn1c(N)c(C(=O)CSc2n[nH]c(-c3ccc(C)cc3)n2)c(=O)[nH]c1=O | 18.6% (inactive) | 
